Results taken from PubChem BioAssay (NCI).
This is part of a sample that, as a whole, favours compounds with a hit. Of some 79,000 tested, about 15% had one in any assay. Activity calls are given as the source filed them. No stated cut-off is given here; in the data, active means growth inhibition above about 70%; inactive means the rest.

Columns and labels:
[1] = NCI Yeast Anticancer Drug Screen. Data for the rad52 strain (AID 147);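 further: 0% = growth of vehicle-treated control cultures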; settings: S. cerevisiae rad52 mutant growth inhibition, hits give high values
Outline: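 Compounds are applied to a genetically defined yeast strain lacking normal DNA damage repair, and inhibition of growth is expressed relative to cultures given vehicle only.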

[2] = NCI Yeast Anticancer Drug Screen. Data for the wt1 strain (AID 149);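 further: 0% = growth of vehicle-treated wt1 cultures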; settings: S. cerevisiae wt1 strain (SPY 50644) growth inhibition, hits give high values
Outline: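 wt1 yeast, compound-treated; % growth inhibition vs vehicle control.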

[3] = NCI Yeast Anticancer Drug Screen. Data for the rad50EPP+ strain (AID 151);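 further: 0% = growth of vehicle-treated control cultures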; settings: S. cerevisiae rad50 mutant strain, hits give high values
Outline: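 Compounds were applied to the rad50EPP+ yeast strain, which bears a defined DNA repair alteration, and growth inhibition was determined relative to vehicle-treated cultures.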

[4] = NCI Yeast Anticancer Drug Screen. Data for the rad50 strain (AID 155);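 further: 0% = growth of vehicle-only cultures of the same strain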; settings: S. cerevisiae rad50 strain growth inhibition, hits give high values
Outline: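 Genetically altered yeast (DNA repair pathway); compound treatment; growth inhibition vs vehicle ctrl.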

[5] = NCI Yeast Anticancer Drug Screen. Data for the mec2-1 strain (AID 157); settings: S. cerevisiae mec2-1 strain, hits give high values
Outline: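 Strain: mec2-1 (DNA repair/cell cycle alteration). Compound exposure, then growth measured; inhibition expressed relative to vehicle.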

[6] = NCI Yeast Anticancer Drug Screen. Data for the rad14 strain (AID 159);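 further: 0% = growth of vehicle-treated control cultures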; settings: S. cerevisiae rad14 strain growth inhibition, hits give high values
Outline: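 Test compounds were applied to a repair-deficient yeast strain. Its growth was then compared with that of cultures given vehicle alone, and inhibition was expressed relative to those controls.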

[7] = NCI Yeast Anticancer Drug Screen. Data for the sgs1 mgt1 strain (AID 161);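 further: 0% = growth of cultures given vehicle only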; settings: S. cerevisiae sgs1 mgt1 strain, hits give high values
Outline: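 Test agents were incubated with a DNA-repair-mutant yeast strain. Growth was then read and compared against vehicle-treated controls.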

[8] = NCI Yeast Anticancer Drug Screen. Data for the CLN2oe strain (AID 163);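 further: 0% = growth of vehicle-only control cultures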; settings: S. cerevisiae CLN2oe strain, hits give high values
Outline: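 Growth of a genetically modified yeast strain is measured after compound exposure and compared with cultures given vehicle alone.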

[9] = NCI Yeast Anticancer Drug Screen. Data for the cln2 rad14 strain (AID 165);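 further: 0% = growth equal to vehicle treated cultures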; settings: S. cerevisiae cln2 rad14 strain, hits give high values
Outline: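 Compounds are applied to the cln2 rad14 yeast strain, and growth is then compared with that of vehicle-treated cultures to give inhibition.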

[10] = NCI Yeast Anticancer Drug Screen. Data for the bub3 strain (AID 167); settings: S. cerevisiae bub3 mutant strain, hits give high values
Outline: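 Yeast carrying a defined mutation is treated with each compound, and growth is compared with that of vehicle-exposed cells to give inhibition.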

[11] = NCI Yeast Anticancer Drug Screen. Data for the wt2 strain (AID 169);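 further: 0% = growth of vehicle-treated yeast cultures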; settings: S. cerevisiae wt2 strain growth inhibition, hits give high values
Outline: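 This strain belongs to a panel of yeast strains with defined genetic alterations in DNA damage repair or cell cycle control. Compounds are applied, and growth inhibition is measured against vehicle-treated cultures.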

[12] = NCI Yeast Anticancer Drug Screen. Data for the mlh1 strain (AID 171);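 further: 0% = growth of vehicle-treated control cultures of the same strain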; settings: S. cerevisiae mlh1 strain growth inhibition, hits give high values
Outline: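 Growth of the mutant yeast strain after compound exposure, expressed as inhibition relative to vehicle-only controls.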

[13] = NCI Yeast Anticancer Drug Screen. Data for the sgs1 strain (AID 173);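 further: 0% = growth of vehicle-only control cultures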; settings: S. cerevisiae sgs1 mutant, hits give high values
Outline: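 Growth of a yeast strain bearing a defined genetic alteration is measured after compound treatment. Inhibition is expressed relative to vehicle-only controls.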

[14] = NCI Yeast Anticancer Drug Screen. Data for the mlh1 rad18 strain (AID 175); settings: S. cerevisiae mlh1 rad18 strain growth inhibition, hits give high values
Outline: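 Read-out is yeast growth inhibition, calculated against vehicle-only controls. The compound was applied to a strain engineered with DNA damage repair alterations.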

[15] = NCI Yeast Anticancer Drug Screen. Data for the rad18 strain (AID 177); settings: S. cerevisiae rad18 mutant growth inhibition, hits give high values
Outline: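 Growth of the mutant yeast strain after compound exposure, normalised to vehicle-only cultures.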

[16] = NCI Yeast Anticancer Drug Screen. Data for the mgt1 strain (AID 153); settings: S. cerevisiae mgt1 mutant growth inhibition, hits give high values
Outline: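 Strain: mgt1 yeast, one of a set carrying defined DNA damage repair or cell cycle control alterations. Compound-treated growth compared with vehicle.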

[17] = at 5.0 µM (retest, dose inferred, filed as 0.5)
[18] = at 50.0 µM (retest, dose inferred, filed as 5.0)

Measured: growth inhibition

CC(C)CCCC(C)C1CCC2C3CCC4=CC(=O)/C(=C\O)CC4(C)C3CCC12C (stereo not drawn)
inactive: [1]; at 1.2 µM 1% | [1]; at 3.7 µM 2% | [1]; at 11.0 µM 3% | [1]; at 33.0 µM 6% | [1]; at 100.0 µM 25% | [2]; at 1.2 µM 1% | [2]; at 3.7 µM 1% | [2]; at 11.0 µM 2% | [2]; at 33.0 µM 3% | [2]; at 100.0 µM 16% | [3]; at 1.2 µM 2% | [3]; at 3.7 µM -2% | [3]; at 11.0 µM -6% | [3]; at 33.0 µM -8% | [3]; at 100.0 µM -4% | [4]; at 1.2 µM 1% | [4]; at 3.7 µM 0% | [4]; [17] 5% | [4]; at 11.0 µM -2% | [4]; at 33.0 µM 0% | [4]; [18] 47% | [4]; at 50.0 µM 15.9% | [4]; at 100.0 µM 21% | [5]; at 1.2 µM -2% | [5]; at 3.7 µM -6% | [5]; [17] 3% | [5]; at 11.0 µM -7% | [5]; at 33.0 µM -2% | [5]; [18] 45% | [5]; at 50.0 µM 6.2% | [5]; at 100.0 µM 22% | [6]; at 1.2 µM 1% | [6]; at 3.7 µM 2% | [6]; at 11.0 µM 3% | [6]; at 33.0 µM 7% | [6]; at 100.0 µM 20% | [7]; [17] 7% | [7]; [18] 48% | [7]; at 50.0 µM 14.9% | [8]; at 1.2 µM -3% | [8]; at 3.7 µM -5% | [8]; at 11.0 µM -10% | [8]; at 33.0 µM -18% | [8]; at 100.0 µM 2% | [9]; [17] 0% | [9]; [18] 26% | [9]; at 50.0 µM 48.5% | [10]; at 1.2 µM 4% | [10]; at 3.7 µM -1% | [10]; [17] 6% | [10]; at 11.0 µM -10% | [10]; at 33.0 µM -9% | [10]; [18] 54% | [10]; at 50.0 µM 47.8% | [10]; at 100.0 µM 21% | [11]; at 1.2 µM 2% | [11]; at 3.7 µM 0% | [11]; at 11.0 µM 2% | [11]; at 33.0 µM 1% | [11]; at 100.0 µM 10% | [12]; at 1.2 µM -1% | [12]; at 3.7 µM -2% | [12]; at 11.0 µM -3% | [12]; at 33.0 µM -2% | [12]; at 100.0 µM 15% | [13]; at 1.2 µM 0% | [13]; at 3.7 µM -1% | [13]; at 11.0 µM -1% | [13]; at 33.0 µM 3% | [13]; at 100.0 µM 29% | [14]; [17] 2% | [14]; [18] 52% | [14]; at 50.0 µM 26.1% | [15]; at 1.2 µM 3% | [15]; at 3.7 µM 3% | [15]; at 11.0 µM 2% | [15]; at 33.0 µM 6% | [15]; at 100.0 µM 28%

Oc1ccc2ccccc2c1CCc1c(O)ccc2ccccc12
active: [1]; at 33.0 µM 94% | [1]; at 100.0 µM 85% | [2]; at 100.0 µM 88% | [3]; at 3.7 µM 70% | [3]; at 11.0 µM 85% | [3]; at 33.0 µM 86% | [3]; at 100.0 µM 83% | [16]; at 33.0 µM 95% | [16]; at 100.0 µM 87% | [4]; at 33.0 µM 93% | [4]; [18] 94% | [4]; at 50.0 µM 95.1% | [4]; at 100.0 µM 86% | [5]; at 11.0 µM 95% | [5]; at 33.0 µM 96% | [5]; [18] 95% | [5]; at 50.0 µM 96.5% | [5]; at 100.0 µM 90% | [8]; at 11.0 µM 97% | [8]; at 33.0 µM 92% | [8]; at 100.0 µM 82% | [9]; [18] 92% | [9]; at 50.0 µM 88.2% | [10]; at 11.0 µM 98% | [10]; at 33.0 µM 93% | [10]; [18] 94% | [10]; at 50.0 µM 94.9% | [10]; at 100.0 µM 86% | [11]; at 100.0 µM 87% | [12]; at 11.0 µM 79% | [12]; at 33.0 µM 94% | [12]; at 100.0 µM 90% | [13]; at 33.0 µM 92% | [13]; at 100.0 µM 88% | [14]; [18] 92% | [14]; at 50.0 µM 95.2% | [15]; at 33.0 µM 91% | [15]; at 100.0 µM 85%
inactive: [1]; at 1.2 µM 3% | [1]; at 3.7 µM 14% | [1]; at 11.0 µM 54% | [2]; at 1.2 µM 5% | [2]; at 3.7 µM 17% | [2]; at 11.0 µM 19% | [2]; at 33.0 µM 52% | [3]; at 1.2 µM 28% | [16]; at 1.2 µM 2% | [16]; at 3.7 µM 6% | [16]; at 11.0 µM 60% | [4]; at 1.2 µM 5% | [4]; at 3.7 µM 13% | [4]; [17] 15% | [4]; at 11.0 µM 68% | [5]; at 1.2 µM 7% | [5]; at 3.7 µM 15% | [5]; [17] -6% | [8]; at 1.2 µM 7% | [8]; at 3.7 µM 4% | [9]; [17] 6% | [10]; at 1.2 µM -1% | [10]; at 3.7 µM 2% | [10]; [17] 45% | [11]; at 1.2 µM 7% | [11]; at 3.7 µM 16% | [11]; at 11.0 µM 38% | [11]; at 33.0 µM 66% | [12]; at 1.2 µM 5% | [12]; at 3.7 µM 8% | [13]; at 1.2 µM 7% | [13]; at 3.7 µM 19% | [13]; at 11.0 µM 51% | [14]; [17] 55% | [15]; at 1.2 µM 5% | [15]; at 3.7 µM 15% | [15]; at 11.0 µM 46%
